Data taken from PubChem BioAssay AID463173 (ICCB-Longwood Screening Facility, Harvard Medical School, 2010).
Screen size: about 52,000 compounds; about 1,700 (3.3%) were called active. Rule as the data show it: active = survival mostly below about 52% (no sharp cut-off); inactive = mostly above about 56%. The sample as a whole holds a higher share of actives than the screen did.

tested on: Wild type; assay: growth inhibition of S. aureus wild type versus tarO mutant, primary screen, teichoic acid synthesis inhibitors, RN4220, OD600 (AID 463173); conditions: S. aureus RN4220 wild type/DeltatarO growth, OD600, 18 h, active compounds read low, screened at 18.75 µg/mL (by protocol)

| Compound | survival |
| --- | --- |
| CCCN(CCC)C(=O)CSc1nnc2cc(C)c3ccccc3n12 | 84% (inactive) |
| Cc1ccc2c(c1)-c1nc(-c3ccc(Cl)cc3)cc(-c3coc4ccccc4c3=O)c1CO2 | 139% (inactive) |
| CCCCOc1cccc(C2c3c(oc4ccccc4c3=O)C(=O)N2c2ccccn2)c1 (centres undefined) | 68% (inactive) |
| CCOC(=O)C1=C(C)NC(=O)NC1c1c(O)ccc2ccccc12 (centres undefined) | 111% (inactive) |
| CCOc1ccc(NC(=O)CSc2nnc3scc(-c4ccccc4)n23)cc1 | 48% (inactive) |
| COc1cc2c(cc1NC(=O)C(C)Oc1ccc(Cl)cc1Cl)oc1ccccc12 (centres undefined) | 49% (inactive) |
| CCOc1ccc(-c2nc(CSCC(=O)NCc3ccc(C)cc3)c(C)o2)cc1 | 73% (inactive) |
| Cc1cc(C)cc(NC(=O)CSc2nc3c(cnn3-c3ccc(F)cc3)c(=O)[nH]2)c1 | 65% (inactive) |
| COc1ccc(-c2cc(C)no2)cc1S(=O)(=O)N1CCOc2ccccc21 | 80% (inactive) |
| Cc1c(Cl)cccc1NC(=O)Nc1ccc2snnc2c1 | 24% (active) |
| CCOc1cccc2sc(NC(=O)c3ccc(S(=O)(=O)N4CCCc5ccccc54)cc3)nc12 | 88% (inactive) |
| COc1ccc(OC)c(NC(=O)CN2C(=O)CCc3cc(S(=O)(=O)N4CCCCC4)ccc32)c1 | 0% (active) |
| Cc1ccc(-c2nc3ccccc3[nH]2)cc1NC(=O)COc1ccc(Cl)cc1Cl | 45% (inactive) |
| Cn1cc(S(=O)(=O)N2CCCCC2)cc1C(=O)N1CCN(c2ccc(F)cc2)CC1 | 65% (inactive) |
| CC1CCN(C(=O)Cn2c(SCC(=O)NC(C)(C)C)nc3ccccc32)CC1 | 102% (inactive) |
| O=C(CN1C(=O)CCn2nc(-c3ccccc3)cc21)NCc1ccccc1 | 124% (inactive) |
| Cc1ccc(Cl)cc1N1CCN(CCCNC(=O)Cn2ncc3c([nH]c4ccccc43)c2=O)CC1 | 99% (inactive) |
| Oc1ccccc1-c1nc2cnccn2c1Nc1ccc(Cl)cc1 | -16% (active) |
| CC(C)c1ccc2occ(CC(=O)Nc3cccc(C(F)(F)F)c3)c2c1 | 0% (active) |
| NC(=O)C1CCN(C(=O)CSc2nc(O)cc(=O)[nH]2)CC1 | 97% (inactive) |
| Cc1oc2ccc(O)c(CN(C)Cc3ccccc3)c2c1C(=O)Nc1ccccc1 | 105% (inactive) |
| Cc1ccc(NC(=O)c2cc(S(=O)(=O)NC3CCCCC3)ccc2F)cc1Cl | -6% (active) |
| CCOc1ccc(NC(=O)CC2Nc3cccc4cccc(c34)NC2=O)cc1 (centres undefined) | 63% (inactive) |
| Cc1ccc(CNC(=O)CCCCCn2c(=O)[nH]c3ccccc3c2=O)cc1 | 146% (inactive) |

| Compound | survival |
| --- | --- |
| CC1=C(C(=O)NCc2cccc(Br)c2)C2(CCCCC2)OC1=O | 82% (inactive) |
| COc1ccc(Cn2c(SCc3ccc(C(=O)NCCc4ccccc4)cc3)nc3cccnc32)cc1 | 77% (inactive) |
| O=c1c(NCc2cccs2)nccn1-c1ccccc1 | 74% (inactive) |
| COc1ccc(CC(=O)Nc2ccc(-c3nc4ccccc4s3)c(C)c2)cc1OC | 10% (active) |
| COc1ccc2c(CNCc3cccs3)c(C(=O)O)n(Cc3ccccc3F)c2c1 | 89% (inactive) |
| Cc1ccc(CNC(=O)CN2C(=O)CCc3cc(S(=O)(=O)N4CCCCC4)ccc32)cc1 | 91% (inactive) |
| COc1ccc(C)cc1S(=O)(=O)Nc1cccc(-c2ccc(N3CCCC3)nn2)c1 | 77% (inactive) |
| Cc1cccc(N2CCN(C(=O)C3CCN(Cc4nc(-c5ccc(Cl)cc5)oc4C)CC3)CC2)c1C | 47% (inactive) |
| COc1cc2ccccc2cc1C(=O)Nc1ccc2oc(-c3cccc(C)c3)nc2c1 | 6% (active) |
| COc1cccc(NC(=O)C2=C(C)C(=O)OC23CCN(C(C)=O)CC3)c1 | 79% (inactive) |
| O=C(Nc1ccccc1F)c1oc2ccccc2c1NC(=O)c1c(F)cccc1F | 53% (inactive) |
| Cc1ccccc1OCC(=O)OCc1cc(=O)n2ccsc2n1 | 82% (inactive) |
| CCC(C)NC(=O)c1ccc2c(c1)N(Cc1ccccc1)C(=O)c1ccccc1S2(=O)=O (centres undefined) | 85% (inactive) |
| O=C(NCC(c1cccnc1)N1CCN(Cc2ccccc2)CC1)C(=O)Nc1cccc(F)c1 (centres undefined) | 114% (inactive) |
| Cc1ccc(-c2nonc2NC(=O)c2ccco2)cc1C | 79% (inactive) |
| CCCCOC(=O)CSc1nnc(-c2ccc(C)cc2)o1 | 8% (active) |
| COC(=O)c1c(NC(=O)c2cc3nc(-c4ccc(Br)cc4)cc(C(F)(F)F)n3n2)sc2c1CCCC2 | 82% (inactive) |
| COCCNC(=O)c1ccc2c(=O)n(CCc3ccccc3)c(SCC(=O)CC(=O)OC)nc2c1 | 78% (inactive) |
| CCCOc1ccc(-c2nc(N3CCC(C)CC3)c3ccccc3n2)cc1 | -2% (active) |
| CCOC(=O)c1c(NC(=O)c2ccc(OCC)c(Br)c2)sc2c1CCCC2 | 67% (inactive) |
| O=C(NC1CC(=O)N(c2ccc(Cl)cc2)C1)c1ccc(S(=O)(=O)N2CCCC2)cc1 (centres undefined) | 127% (inactive) |
| Cc1ccc(Sc2c(C)nn(C(=O)c3ccc(Br)cc3)c2C)cc1 | 13% (active) |
| CC1=C(C(=O)NCc2cccc(F)c2)C2(CCCCCC2)OC1=O | 65% (inactive) |
| CCOc1ccc(CNC(=O)Cn2nc(C)c3c(C)n(-c4ccc(C)cc4)nc3c2=O)cc1 | 78% (inactive) |

| Compound | survival |
| --- | --- |
| COc1ccc(-c2nc3sc(CCNS(=O)(=O)c4c(C)cc(C)cc4C)c(C)n3n2)cc1 | -3% (active) |
| Cc1cc(C)cc(NC(=O)NCC2CCN(Cc3cc(C)ccc3C)CC2)c1 | 83% (inactive) |
| COc1ccccc1OCCn1c(NC(=O)c2ccc(Cl)cc2)nc2ccccc21 | 80% (inactive) |
| Cc1cccc(CNC(=O)c2ccc3c(c2)N(C)C(=O)C2CCCCN32)c1 (centres undefined) | -3% (active) |
| COc1ccc(Nc2c3c(nc4ccccc24)CCC3)cc1Cl | 72% (inactive) |
| CCn1cc(C(=O)NCc2ccc(C)cc2)c(=O)c2cc(S(=O)(=O)N3CCC(C)CC3)ccc21 | 128% (inactive) |
| COc1ccc(-c2csc3ncnc(Nc4cccc(F)c4)c23)cc1 | -3% (active) |
| COc1cccc(CNC(=O)CCC(=O)N2CC3CCCN3c3ccccc32)c1 (centres undefined) | 65% (inactive) |
| COc1ccc(Cn2c(CNC(=O)Cc3cccc([N+](=O)[O-])c3)nc3cccnc32)cc1 | -6% (active) |
| COc1ccc(-c2nc3c4ccccc4n(CC(=O)N4CCN(c5ccccc5F)CC4)c(=O)n3n2)cc1 | 91% (inactive) |
| O=S(=O)(c1ccccc1)c1nc(-c2ccc(F)cc2)oc1N1CCCCCC1 | 19% (inactive) |
| COc1nnc(-c2ccc(N3CCCCC3)c(NC(=O)c3ccc(Cl)cc3)c2)c2ccccc12 | 96% (inactive) |
| CCOc1ccc(-c2c(C)nn3c(C)c(C(=O)Nc4ccccc4C(=O)OC)cnc23)cc1OCC | -6% (active) |
| COCCCN1C(=O)c2[nH]nc(-c3cc(C)ccc3O)c2C1c1ccc(F)cc1 (centres undefined) | 92% (inactive) |
| O=C(Cn1ccc2cc(S(=O)(=O)N3CCCCCC3)ccc21)NCc1ccccc1Cl | 73% (inactive) |
| COc1ccc(N2CCN(C(=O)c3oc4ccccc4c3NC(=O)c3ccccc3OC)CC2)cc1 | 129% (inactive) |
| CCS(=O)(=O)N1CCc2cc(C(=O)NC(C)c3ccccc3)ccc21 (centres undefined) | 90% (inactive) |
| CCCOC(=O)c1ccc(Cn2nnc3sc4c(c3c2=O)CCC(C)C4)cc1 (centres undefined) | 77% (inactive) |
| CCCN(CCC)CC(O)Cn1cc(/C=C/C(=O)c2ccc(OCC)cc2)c2ccccc21 (centres undefined) | 23% (active) |
| COc1ccc(CCNS(=O)(=O)c2cc(-c3onc(C)c3C)ccc2OC)cc1OC | -3% (active) |
| COC(=O)c1ccc(NC(=O)NC(C)c2c(-n3cccc3)sc(C)c2C)cc1 (centres undefined) | 89% (inactive) |
| CCOc1ccccc1NC(=O)CN(c1cc(C)cc(C)c1)S(=O)(=O)c1c(C)nn(C)c1C | 69% (inactive) |
| Cc1cc(-c2nc3ccccc3s2)ccc1NC(=O)c1cc(Cl)ccc1Cl | 92% (inactive) |
| COc1ccc(OC)c(-c2cc(C(=O)Nc3cccc(Cl)c3C)no2)c1 | 26% (inactive) |

| Compound | survival |
| --- | --- |
| Cc1cn(C)c(CC(=O)Nc2ccc(F)cc2Cl)c1C(=O)O | 76% (inactive) |
| O=C1c2[nH]nc(-c3ccccc3O)c2C(c2ccccc2F)N1Cc1ccncc1 (centres undefined) | 93% (inactive) |
| COc1cccc(-c2cc(C(F)(F)F)nc(NCc3ccc(F)cc3)n2)c1 | 0% (active) |
| COc1ccc(CNC(=O)CCC2N=C3c4ccccc4N=C(SCc4ccc(F)cc4)N3C2=O)cc1 (centres undefined) | 82% (inactive) |
| CCOc1ccc(NC(=O)Cn2c(=O)cc(C)c3c(C)nn(-c4ccc(CC)cc4)c32)cc1 | 127% (inactive) |
| CC(=O)c1cccc(NC(=O)[C@H](Cc2ccccc2)N2Cc3ccccc3C2=O)c1 | 81% (inactive) |
| Cc1ccc(OCC(=O)OCc2cc(=O)n3nc(C4CCCCC4)sc3n2)cc1C | 79% (inactive) |
| COc1ccc(-c2[nH]c(-c3ccccc3)nc2SCC(=O)NC2CCCC2)cc1 | 80% (inactive) |
| CC(=O)Nc1c(C)nn(-c2ccccc2)c1N1CCC(C(=O)NCc2cccc(Cl)c2)CC1 | 71% (inactive) |
| CC(=O)Nc1nonc1-c1nc2ccccc2n1Cc1ccccc1Br | 97% (inactive) |
| O=C(Nc1ccc2c(c1)N(C1CCCC1)C(=O)c1ccccc1S2)c1ccc(F)cc1 | 87% (inactive) |
| Cc1ccc(CNC(=O)CSc2nc3ccsc3c(=O)n2-c2ccc(Br)cc2)cc1 | 14% (active) |
| CCc1ccccc1NC(=O)Nc1ccc2snnc2c1 | 82% (inactive) |
| CCCCNc1nc2c(S(=O)(=O)c3ccc(Cl)cc3)nnn2c2ccsc12 | 89% (inactive) |
| COc1ccc2c(c1)-c1nc(NC(=O)c3cccc(Br)c3)sc1CC2 | 54% (inactive) |
| Cc1ccccc1Nc1c(-c2ccc(Cl)s2)nc2cccc(C)n12 | 80% (inactive) |
| CCc1ccc(CNC(=O)C2CCN(C(=O)c3ccc(-n4c(C)cc5ccccc54)s3)CC2)cc1 | 81% (inactive) |
| O=C(NCc1ccccc1F)C(=O)NCC(c1ccc2c(c1)OCO2)N1CCOCC1 (centres undefined) | 71% (inactive) |
| CC(=O)c1ccc(OC(=O)c2c(-c3ccccc3Cl)noc2C)cc1 | 56% (inactive) |
| COc1ccc(OC)c(NC(=O)Cn2cc(C(=O)c3ccc(Cl)cc3)c(=O)c3cc(OC)ccc32)c1 | 68% (inactive) |
| N#C/C(=C\c1cn(CC(=O)N2CCCC2)c2ccccc12)C(=O)NC1CC1 | 103% (inactive) |
| COc1ccc(NC(=O)Cn2c(=O)n(-c3cccc(C)c3)c(=O)c3c2c2cc(C)ccc2n3C)cc1Cl | 86% (inactive) |
